Shown are actives, neighbours in structure and some others; about 0.99% of the full set was active somewhere.
C-LANA FP = inhibitors of KSHV C-LANA binding to DNA, primary screen, biochemical, fluorescence polarization, FAM-LBS DNA, MBP-C-LANA, single point | AID 504423, 2011 | inhibition, % at 9 µM | 340,000 tested, 0.078% active;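 active = highest replicate inhibition at or above 60% at 9 µM, even if other replicates fall short; inactive = all replicates below 60% inhibition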;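 note: 0% = neutral control wells and 100% = 4 µM acridine orange control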
LANA-H2A inh = blockers of LANA interaction with H2A/H2B – biochemical, FP readout, HTS, primary screen; AID 2629, 2010; inhibition, % (concentration not given with the values); 320,000 tested, 0.6% active; cell-free LANA-H2A/H2B peptide, fluorescence polarization; Protein LANA1 (Human herpesvirus 8 type P (isolate GK18)), Q9QR71; in the data active = inhibition mostly above about 10%, no sharp cut-off; inactive = mostly below about 6.7%
Keap1-Nrf2 PPI = Keap1-Nrf2 protein-protein interaction inhibitors, primary screen, biochemical, fluorescence polarization, single point; Kelch-like ECH-associated protein 1 (Homo sapiens), Q14145; Keap1 Kelch-Nrf2 peptide fluorescence polarization, 1536-well; inhibition, % at 9.4 µM; 340,000 tested, 0.15% active; in the data active = inhibition above about 12%;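 note: human Keap1 Kelch domain with fluorescein labeled Nrf2 9mer peptide probe; 0% = neutral control wells and 100% = peptide positive control; higher means more block of Keap1 binding to Nrf2 peptide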
Target sequence (Q14145 whole entry, looked up, the tested form may be a part): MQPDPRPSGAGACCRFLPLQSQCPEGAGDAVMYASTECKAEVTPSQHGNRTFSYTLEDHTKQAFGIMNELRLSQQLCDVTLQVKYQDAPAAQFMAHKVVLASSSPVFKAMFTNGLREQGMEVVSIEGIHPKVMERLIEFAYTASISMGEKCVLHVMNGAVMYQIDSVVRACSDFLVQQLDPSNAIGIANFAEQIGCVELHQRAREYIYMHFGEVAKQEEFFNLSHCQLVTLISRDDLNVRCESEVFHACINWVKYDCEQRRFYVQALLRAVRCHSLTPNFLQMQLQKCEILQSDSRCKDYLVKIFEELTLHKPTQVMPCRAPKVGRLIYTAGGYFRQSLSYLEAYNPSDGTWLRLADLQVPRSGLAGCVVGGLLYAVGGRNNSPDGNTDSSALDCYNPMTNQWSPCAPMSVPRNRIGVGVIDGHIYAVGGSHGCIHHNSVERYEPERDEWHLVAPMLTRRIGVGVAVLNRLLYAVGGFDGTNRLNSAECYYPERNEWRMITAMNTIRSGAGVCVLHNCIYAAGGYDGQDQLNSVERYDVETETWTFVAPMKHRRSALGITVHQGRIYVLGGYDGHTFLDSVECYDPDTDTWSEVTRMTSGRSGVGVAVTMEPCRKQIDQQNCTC
RTF Ca sens inh = cardiac RTF calcium sensitivity inhibitors, primary screen, biochemical, IANBD-TnC fluorescence, EC70 calcium; Troponin I, cardiac muscle (Homo sapiens) + Troponin T, cardiac muscle (Homo sapiens) + …; IANBD-labeled cardiac RTF, Ca2+ fluorescence; inhibition, % at 7.15 µM; 340,000 tested, 0.12% active;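 active = inhibition above the mean inhibition of all tested compounds plus 3 SD, cut at about 17% in these data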;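 note: assay run at fixed EC70 calcium of 1.6 mM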
cardiac RTF act = cardiac RTF calcium sensitivity activators, primary screen, biochemical, IANBD-TnC fluorescence, EC20 calcium; Troponin I, cardiac muscle (Homo sapiens) + Troponin T, cardiac muscle (Homo sapiens) + …; IANBD-labeled TnC RTF fluorescence at EC20 calcium; 0% EC20 calcium, 100% full calcium; activation, % at 7.2 µM; 340,000 tested, 0.24% active;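 active = activation above the mean over all tested compounds plus 3 SD, cut at about 30% in these data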;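 note: rise in fluorescence read as greater calcium sensitivity of cardiac thin filaments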
RTF Ca inh conf = cardiac RTF calcium sensitivity inhibitors, confirmation, biochemical, fluorescence readout. shares compounds with RTF Ca sens inh. reconstituted cardiac thin filaments. inhibition, % at 7.15 µM. 360 tested, 8% active. AID 504635, 2011; in the data active = inhibition above about 18%
* marks the source's active call; other numbers are inactive results.

For Cc1ccc(C)n1Cc1ccc(C(=O)O)cc1 the results were C-LANA FP 114*, LANA-H2A inh 2, Keap1-Nrf2 PPI -4, RTF Ca sens inh 71*, cardiac RTF act -35 and RTF Ca inh conf 22*.
For O=C(N/N=C/c1ccc(Br)s1)c1cccc([N+](=O)[O-])c1 the results were C-LANA FP 1, LANA-H2A inh 0, Keap1-Nrf2 PPI -2, RTF Ca sens inh 18*, cardiac RTF act 2 and RTF Ca inh conf -1.
COc1cccc(/C=N/Nc2nc3ccccc3n3cnnc23)c1O was read as C-LANA FP 1, LANA-H2A inh 5, Keap1-Nrf2 PPI -2, RTF Ca sens inh 23*, cardiac RTF act -15 and RTF Ca inh conf 40*.
O=C(COC(=O)CCC1CCCCC1)Nc1ccc(OC(F)F)cc1 was read as C-LANA FP -3, LANA-H2A inh 0, Keap1-Nrf2 PPI -3, RTF Ca sens inh -4 and cardiac RTF act 3.
Screening COc1ccc(C2CC(=O)CC(=O)C2n2cncn2)cc1 (stereo unspecified) returned C-LANA FP 0, LANA-H2A inh -5, Keap1-Nrf2 PPI -3, RTF Ca sens inh -5 and cardiac RTF act 0.
Screening CCc1cc2c(CN(C)Cc3ccccc3F)cc(=O)oc2cc1O returned C-LANA FP 0, LANA-H2A inh 8, Keap1-Nrf2 PPI -1, RTF Ca sens inh 18*, cardiac RTF act -4 and RTF Ca inh conf -6.
For CCCCCCCCCCC[C@@H](C[C@@H]1OC(=O)[C@H]1CCCCCC)OC(=O)[C@H](CC(C)C)NC=O the results were C-LANA FP -1, LANA-H2A inh -5, Keap1-Nrf2 PPI 4, RTF Ca sens inh 20*, cardiac RTF act 1 and RTF Ca inh conf -4.
CC(C)(C)C(=O)Nc1ncccc1C(O)c1cccc(C(F)(F)F)c1 (stereo unspecified) was read as C-LANA FP 0, LANA-H2A inh -2, Keap1-Nrf2 PPI 1, RTF Ca sens inh 19*, cardiac RTF act -10 and RTF Ca inh conf -1.
For Cc1cccc(OCCCn2ccnc2)c1 the results were C-LANA FP -2, LANA-H2A inh -2, Keap1-Nrf2 PPI -4, RTF Ca sens inh 13 and cardiac RTF act 1.
O=[N+]([O-])c1cc(Cc2ccccc2)cc(C=Nc2ccc(N3CCOCC3)cc2)c1O was read as C-LANA FP 0, LANA-H2A inh 0, Keap1-Nrf2 PPI 0, RTF Ca sens inh 21*, cardiac RTF act -13 and RTF Ca inh conf 5.
Screening Cc1ccc(N=Cc2sc(O)c3ccccc23)cc1 returned C-LANA FP -2, LANA-H2A inh -18, Keap1-Nrf2 PPI -14, RTF Ca sens inh -41 and cardiac RTF act 27.
COc1ccccc1NC(=S)N(Cc1ccccn1)Cc1ccccc1Cl was read as C-LANA FP 1, LANA-H2A inh 0, Keap1-Nrf2 PPI 2, RTF Ca sens inh 17*, cardiac RTF act -1 and RTF Ca inh conf 2.
`Cc1ccc(-n2c(SCC(=O)O)nc3sc4c(c3c2=O)CCCC4)cc1` gave C-LANA FP -2, LANA-H2A inh -4, Keap1-Nrf2 PPI -3, RTF Ca sens inh 17*, cardiac RTF act -1 and RTF Ca inh conf -4.
Screening O=C(CNC(=O)C1CCCCC1)NC1=NCCS1 returned C-LANA FP 0, LANA-H2A inh 0, Keap1-Nrf2 PPI -2, RTF Ca sens inh -1 and cardiac RTF act 3.
`COC(=O)N/N=C(\C)c1ccc(OC(F)F)cc1OC(F)F` gave C-LANA FP 0, LANA-H2A inh 4, Keap1-Nrf2 PPI 5, RTF Ca sens inh 17*, cardiac RTF act 1 and RTF Ca inh conf -6.
CCN(C(=O)C(C)Sc1ccc(S(=O)(=O)N2CCN(C)CC2)cn1)c1ccccc1 (stereo unspecified) was read as C-LANA FP -2, Keap1-Nrf2 PPI -3, RTF Ca sens inh -3 and cardiac RTF act 3.

Screens deposited in PubChem by several laboratories.
